Screening data deposited in PubChem BioAssay by National Center for Advancing Translational Sciences (NCATS).
BRCA1 expr up = activators of BRCA1 expression | MCF7-BRCA1-FFLuc reporter, luminescence, 48 h; response scale: scaled: vehicle 0%, 10 µM genistein 100% | Potency, µM (highest dose often 46.1 µM), inactives show top-dose activation, usual class: activators | 1.1% of 380,000 active; also: potency is read from the fitted curve at half-maximal effect; nearly all actives have a fitted effect of over 80% in size
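48 h compound treatment of MCF7-BRCA1-FFLuc cells (phenol-red free MEM, 37 °C), then 15 min with luciferase substrate and luminescence imaging.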
TrxR1 substrate = rat thioredoxin reductase 1 substrate activity; Potency, µM (titrated, usually from 114 µM), inactives show top-dose activity change, negative = substrate turnover; purified TrxR1 substrate turnover, NADPH consumption readout; 0.01% of 390,000 active; AID 588456; also: potency is read from the fitted curve at half-maximal effect; % is scaled to controls: 0 for no effect and ±100 for the full control effect; nearly all actives have a fitted effect of over 50% in size
Target sequence (O89049 whole entry, looked up): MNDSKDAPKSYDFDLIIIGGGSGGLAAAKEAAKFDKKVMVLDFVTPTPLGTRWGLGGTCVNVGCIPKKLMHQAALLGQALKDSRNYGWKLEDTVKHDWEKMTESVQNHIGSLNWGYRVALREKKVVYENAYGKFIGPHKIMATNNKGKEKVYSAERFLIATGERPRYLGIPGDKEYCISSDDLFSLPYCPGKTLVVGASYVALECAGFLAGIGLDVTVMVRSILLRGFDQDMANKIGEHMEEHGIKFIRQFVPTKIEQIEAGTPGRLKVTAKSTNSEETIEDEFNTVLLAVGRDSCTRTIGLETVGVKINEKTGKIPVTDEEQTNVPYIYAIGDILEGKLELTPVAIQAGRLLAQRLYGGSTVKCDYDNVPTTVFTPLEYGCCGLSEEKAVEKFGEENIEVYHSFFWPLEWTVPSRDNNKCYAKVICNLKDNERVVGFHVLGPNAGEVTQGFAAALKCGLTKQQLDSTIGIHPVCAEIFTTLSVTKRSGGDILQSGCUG
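Rat TrxR1, dispensed at 90 nM, was prereduced with 400 uM NADPH (final) for 5 min at ~22 deg C, then incubated with compound 15 min before 400 uM selenite. A first-read NADPH fluorescence drop versus no-compound background flagged substrates.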
Giardia kill = kills Giardia lamblia | Giardia lamblia trophozoite viability | activity change, % at 7.66 µM, hits read low | 0.15% of 340,000 active; in the data active = activity change below about -80%; inconclusive = between about -30% and that limit;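 also: parasites exposed to compound for two days anaerobically before the ATP read; % is scaled to controls: 0 for no effect and ±100 for the full control effect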
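Media and compound were dispensed first, then trophozoites at 100 cells/well; plates sat 48 hrs at 37 deg C without oxygen before ATP luminescence reagent was added and read after 15-30 min at room temperature.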
TrxR1 inh-1 = rat TrxR1 inhibition; Potency, µM (titrated, usually from 114 µM), for inactives: at the highest dose activity change, negative = inhibition, usual class: inhibitors; 1% of 390,000 active; recombinant rTrxR1, NADPH fluorescence consumption, selenite substrate; also: potency is read from the fitted curve at half-maximal effect; % is scaled to controls: 0 for no effect and ±100 for the full control effect; nearly all actives have a fitted effect of over 65% in size
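Rat TrxR1 (90 nM in the dispensed reagent) was pre-reduced with 400 uM NADPH for 5 min at room temperature, then incubated with compound for 15 min. After 400 uM selenite was added, NADPH fluorescence (Ex 340/Em 450 nm) was followed for 8 min.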
mIDH1 inhibitor = human IDH1 R132H inhibition | O75874 | IDH1-R132H enzyme, NADPH consumption, diaphorase/resazurin fluorescence | Potency, µM (series often up to 76.6 µM), for inactives: top-dose activity change, negative = inhibition, usual class: inhibitors | 0.093% of 390,000 active; also: potency is read from the fitted curve at half-maximal effect; % is scaled to controls: 0 for no effect and ±100 for the full control effect; nearly all actives have a fitted effect of over 65% in size
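IDH1-R132H (0.5 ug/mL dispensed) in pH 7.5 Tris buffer was preincubated 30 min with compound, then given a substrate mix of 0.016 mM NADPH and 2 mM alpha-KG for 80 min at room temperature; remaining NADPH was read by diaphorase/resazurin fluorescence.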
IL2 activator = activators of IL-2; 0.065% of 360,000 active; AID 652025; activation, % (series mostly up to about 46 µM); IL-2 activation reporter assay, cell-based qHTS; stimulated with anti-CD3/CD4/CD28 beads; in transgenic mouse T cells; in the data active = activation above about 50%; inconclusive = mostly about 30% to 49%; also: 0% is about no effect
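Quantitative HTS in unstimulated transgenic mouse T cells, with memory T cells as non-tolerant control and PMA/ionomycin as tolerance-bypass control. Compound pretreatment lasted 60 minutes before 18 h bead stimulation; EGFP/DsRed fluorescence read.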
TRb SRC2 Alpha = TRb-SRC2 (human) interaction inhibition; shares compounds with TrxR1 inh-1; AlphaScreen TRb LBD-SRC2 peptide binding, luminescence; Potency, µM; 50% of 30 active; AID 2444; calls by dose curve
HepG2 tox = counter-screen for TRb-SRC2 inhibitors: HepG2 cytotoxicity | shares compounds with TrxR1 inh-1 | HepG2 viability, ATP luminescence (CellTiter-Glo), 72 h | 50% of 40 active | Potency, µM; calls by dose curve
AR-SRC2 inh = disrupts human androgen receptor binding to SRC2 peptide; shares compounds with TrxR1 inh-1; AR-LBD Tx-SRC2-3 fluorescence polarization, 3 h; calls only; 25 tested, under 10 active; AID 2448; call rule not given here
PPARg DRIP2 FP = selectivity of TRb-SRC2 inhibitors: human PPARgamma coactivator binding inhibition; 25 tested, under 10 active; Potency, µM; shares compounds with TrxR1 inh-1; PPARg LBD / Texas Red DRIP-2 peptide, fluorescence polarization, 3 h; AID 2449; calls by dose curve
VDR SRC2 FP = disrupts human vitamin D receptor binding to SRC2 peptide | shares compounds with TrxR1 inh-1 | Potency, µM | 25 tested, under 10 active | VDR LBD/SRC2-3 peptide, fluorescence polarization, 3 h; calls by dose curve
GR inh = counter-screen for TrxR1 inhibitors: human glutathione reductase inhibition; shares compounds with TrxR1 inh-1; purified GR, DTNB reduction absorbance 405 nm kinetic; activity change, negative = inhibition, % at 57.1 µM; 55 tested, under 10 active; AID 652020
TrxR1 inh-2 = blocks rat thioredoxin reductase 1 in hit validation | shares compounds with TrxR1 inh-1 | recombinant TrxR1, NADPH fluorescence consumption, selenite substrate | Potency, µM, actives largely listed as inhibitors | 50% of 55 active | AID 652023
TrxR1 insulin MOA = TrxR1 inhibition in insulin mechanism assay; shares compounds with TrxR1 inh-1; TrxR1 Trx-coupled insulin reduction, NADPH absorbance 340 nm; Potency, µM; 20% of 55 active;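 active = compounds with a measured potency under 100 micromolar; inconclusive = filed, but no rule given; inactive = potency at or above that, or unmeasurable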
TrxR1 inh-3 = blocks rat TrxR1 reduction of DTNB; shares compounds with TrxR1 inh-1; purified TrxR1, DTNB reduction, A412; Potency, µM; 90% of 55 active;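 active = a half-inhibiting concentration could be measured and was below 100 µM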
* marks the source's active call; other numbers are inactive results; i = inactive; ? = inconclusive; · = not tested or not shown; [ ] = another dose, or the depositor's remark. Sampled rows, rich in hits. Any-hit rate of the full collection: about 2.2%. Unless noted, calls follow the shape of the dose curve; as a rule, active = well fitted curve in the direction sought with a large enough effect; inconclusive = small, poorly fitted or top-dose-only effect, or another doubt; inactive = no such curve, though single readings can be large; an effect the other way counts as inactive or inconclusive.

SMILES	BRCA1 expr up	TrxR1 substrate	Giardia kill	TrxR1 inh-1	mIDH1 inhibitor	IL2 activator	GR inh	TrxR1 inh-2	TrxR1 insulin MOA	TrxR1 inh-3	others
Cc1ccc(-c2nc(CS(=O)(=O)CC(=O)N3CCN(C)CC3)c(C)o2)cc1	-8%	1%	7	18%	-9%	-1	·	·	·	·
COc1ccc(NC(=O)c2cc(-c3ccc(C)o3)nc3ccccc23)c(OC)c1	76%	-5%	?	?	-3%	-1	·	·	·	·
CCOc1cccc(C(=O)NC(=S)Nc2ccccc2)c1	11µM*	-15%	-3	32µM*	4%	0	-3	6.7*	i	74µM*
CCC(=O)Nc1cccc(NC(=S)NC(=O)c2cccc(C)c2)c1	65%	-5%	-22	11µM*	-7%	-1	1	6*	i	1.3µM*
Fc1cccc(CSc2ccc(-c3ccco3)nn2)c1	?	3%	-16	?	3%	0	·	·	·	·
O=C(Cn1cc(SCc2ccc(C(F)(F)F)cc2)c2ccccc21)N1CCCCC1	·	-2%	·	30%	0%	·	·	·	·	·
O=C(COC(=O)c1cc([N+](=O)[O-])ccc1Cl)NC1C2CC3CC(C2)CC1C3 (configuration not stated)	·	·	·	·	·	·	·	·	·	·	TRb SRC2 Alpha=i;HepG2 tox=i;AR-SRC2 inh=i;PPARg DRIP2 FP=i;VDR SRC2 FP=i
CCOC(=O)c1c(C)oc2c1c(CN1CCN(CCO)CC1)c(O)c1ccccc12	?	6%[57.1 µM]	7	1.1µM*	17%	-6	-21	0.3*	i	0.77µM*
CCCSCCCNC(=O)CN1C(=O)COc2ccc(S(=O)(=O)N3CCC(C)CC3)cc21	0%	3%	·	0%	-1%	·	·	·	·	·
Cc1ccc(-c2nc(C)sc2CC(=O)NCc2ccco2)cc1	-5%	10%	-2	50µM*	2%	2	-8	5.3*	i	10µM*
CCOc1ccccc1NC(=O)C(C)Sc1nc(-c2ccccc2)c(C#N)c(=O)[nH]1 (configuration not stated)	·	-2%	·	16%	-15%	·	·	·	·	·
Cc1cccc(N2CCN(c3cc(C)nc4nnnn34)CC2C)c1 (configuration not stated)	13%	-3%	-19	32µM*	0%	-3	1	?	84µM*	0.11µM*
CC(C)OCCCn1c(=O)c2ccccc2n2c(-c3ccccc3)nnc12	·	-2%	·	7%	9%	·	·	·	·	·
Cc1cc2nc(Sc3c([N+](=O)[O-])nc(C)n3Cc3ccccc3)[nH]c2cc1C	-65%	-8%	3	7.1µM*	4%	-3	-11	3*	32µM*	0.013µM*
C[S+](=O)([O-])c1ccc(C(=O)OCC(=O)NC2C3CC4CC(C3)CC2C4)cc1 (configuration not stated)	·	·	·	·	·	·	·	·	·	·	TRb SRC2 Alpha=i;HepG2 tox=i;AR-SRC2 inh=i;PPARg DRIP2 FP=i;VDR SRC2 FP=i
COc1ccc(CCNC(=O)CSc2ccc(-c3ccco3)nn2)cc1	-3%	13%	14	-46%	-7%	-2	·	·	·	·
COc1ccc(C(=O)Nc2cc3c4c(c2)CC(=O)N4CCC3)cc1	-8%	-7%	7	-12%	10%	2	·	·	·	·
COc1ccc(S(=O)(=O)Nc2cccc(F)c2)cc1C	18%	-7%	-8	14%	-4%	0	·	·	·	·
Cc1ccc(/C=N/NC(=O)c2ccc3c(c2)OCCO3)s1	2.5µM*	12%[57.1 µM]	-9	6%[11.4 µM]	-6%	-2	·	·	·	·
Cc1ccc2c(c1)N(C(=O)N1CCC(C(=O)NCc3ccccc3C)CC1)CC(C)O2 (configuration not stated)	·	5%[11.4 µM]	·	11%	-9%	·	·	·	·	·
CC(C)OC(=O)c1cn(-c2ccccc2)nc1-c1ccco1	-61%	8%	-13	5µM*	0%	0	-13	?	i	2.5µM*
O=[N+]([O-])c1ccc(Cl)c(S(=O)(=O)Nc2cccc(S(=O)(=O)NC3=NCCC3)c2)c1	-35%	3%	2	2.5µM*	1%	1	6	0.6*	i	0.051µM*
Cc1cc(OCc2cc(C(=O)N(C)Cc3ccccn3)no2)cc(C)c1Cl	11µM*	0%	-18	-3%	9%	-1	·	·	·	·
CCN(C(=O)c1cc2c(=O)oc3ccccc3c2s1)c1ccccc1F	·	1%[57.1 µM]	·	32%[57.1 µM]	-8%	·	·	·	·	·
CS(=O)(=O)c1ccc(C(=O)OCC(=O)N2CCCCC2)cc1[N+](=O)[O-]	·	·	·	·	·	·	·	·	·	·	HepG2 tox=21µM*
COc1cc(OC)c(/C=C/c2nccc3ccccc23)c(OC)c1	-51%	-13%	·	-1%	·	·	·	·	·	·
COc1cc(C(=O)Nc2ccc3ccccc3c2)cc(OC)c1OC	46%	-1%	-4	31%	-10%	-3	·	·	·	·
